# Assay results taken from PubChem BioAssay (NCATS).
# Inconclusive results are not listed. Where a call stands in place of a potency, no number is given. Active and inactive are the calls of the source. Unless noted, the call rests on the fitted dose curve; in most records, active means well fitted curve in the direction sought with a large enough effect; inconclusive means small, poorly fitted or top-dose-only effect, or another doubt; inactive means no such curve, though single readings can be large; an effect the other way counts as inactive or inconclusive.
# Assays:
# [1] = molecular target: ATP-dependent 6-phosphofructokinase (Trypanosoma brucei brucei) (UniProt O15648); assay: qHTS Assay to Find Inhibitors of T. brucei phosphofructokinase: hit validation (AID 492961);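 further: luminescence reports ADP formed as PFK phosphorylates fructose-6-phosphate with ATP; series mostly up to about 51 µM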
# Sequence of ATP-dependent 6-phosphofructokinase (Trypanosoma brucei brucei) (O15648 whole entry, looked up): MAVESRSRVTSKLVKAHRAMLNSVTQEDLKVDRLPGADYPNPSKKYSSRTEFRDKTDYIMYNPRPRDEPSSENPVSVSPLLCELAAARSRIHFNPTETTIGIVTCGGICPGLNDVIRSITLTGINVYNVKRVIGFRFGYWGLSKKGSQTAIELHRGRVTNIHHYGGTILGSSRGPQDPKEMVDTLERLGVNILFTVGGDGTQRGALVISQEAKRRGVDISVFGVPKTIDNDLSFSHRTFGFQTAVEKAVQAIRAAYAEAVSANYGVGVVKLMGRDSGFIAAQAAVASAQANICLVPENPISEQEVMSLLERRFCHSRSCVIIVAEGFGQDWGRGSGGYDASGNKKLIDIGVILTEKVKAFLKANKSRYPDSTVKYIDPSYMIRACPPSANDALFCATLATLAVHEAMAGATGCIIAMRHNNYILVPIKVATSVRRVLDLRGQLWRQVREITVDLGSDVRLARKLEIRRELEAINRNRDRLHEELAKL
# How it was run: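 Reaction: 0.1 M triethanolamine pH 8.0, 5 mM MgCl2, F6P 0.5 mM, ATP 0.1 mM, PFK 1.25 nM, 45 min RT. Read-out: ADP-Glo luminescence. Analysis: concentration-response fits, classed by r2 and efficacy.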
# [2] = molecular target: D(1A) dopamine receptor (Homo sapiens) (UniProt P21728); assay: HTS Assay for Allosteric Agonists of the Human D1 Dopamine Receptor: Primary Screen for Antagonists (AID 488983);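 further: calcium flux response to an EC80 dopamine challenge measured with no-wash dye; nearly all actives have a fitted effect of over 65% in size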
# Sequence of D(1A) dopamine receptor (Homo sapiens) (P21728 whole entry, looked up): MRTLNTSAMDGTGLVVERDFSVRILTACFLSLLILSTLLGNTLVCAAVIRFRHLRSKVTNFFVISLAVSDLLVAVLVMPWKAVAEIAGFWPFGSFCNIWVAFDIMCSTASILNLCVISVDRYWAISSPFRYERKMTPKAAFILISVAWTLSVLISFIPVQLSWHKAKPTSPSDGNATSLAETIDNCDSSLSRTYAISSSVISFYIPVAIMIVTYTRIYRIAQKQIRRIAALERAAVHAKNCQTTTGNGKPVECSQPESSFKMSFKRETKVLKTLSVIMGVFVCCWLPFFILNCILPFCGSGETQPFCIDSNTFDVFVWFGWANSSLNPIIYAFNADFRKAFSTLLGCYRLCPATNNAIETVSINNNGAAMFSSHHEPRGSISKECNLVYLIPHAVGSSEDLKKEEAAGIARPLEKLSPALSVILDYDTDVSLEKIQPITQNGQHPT
# How it was run: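 Kinetic fluorescence at 1 cycle/sec tracked intracellular calcium in force-coupled, tetracycline-inducible HEK293 T-REx D1 cells. Loss of response to an EC80 dopamine dose, given 180 s after compound, marked antagonists.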
# [3] = Validation screen for small molecules that induce genotoxicity in human embryonic kidney (HEK293T) cells expressing luciferase-tagged ELG1 (AID 493106)
# How it was run: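 Cells were dispensed at 2,000 per well, then 23 nL compound or DMSO was pinned in. After 16 hr at 37 °C and 5% CO2, ONE-Glo reagent was added. Luciferase activity was measured following 30 min at room temperature.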
# [4] = molecular target: ATPase family AAA domain-containing protein 5 (Homo sapiens) (UniProt Q96QE3); assay: Validation screen for small molecules that inhibit ELG1-dependent DNA repair in human embryonic kidney (HEK293T) cells expressing luciferase-tagged ELG1 (AID 493107); further: nearly all actives have a fitted effect of over 70% in size; further: potency means the concentration at half of the fitted maximal effect
# Sequence of ATPase family AAA domain-containing protein 5 (Homo sapiens) (Q96QE3 whole entry, looked up, the tested form may be a part): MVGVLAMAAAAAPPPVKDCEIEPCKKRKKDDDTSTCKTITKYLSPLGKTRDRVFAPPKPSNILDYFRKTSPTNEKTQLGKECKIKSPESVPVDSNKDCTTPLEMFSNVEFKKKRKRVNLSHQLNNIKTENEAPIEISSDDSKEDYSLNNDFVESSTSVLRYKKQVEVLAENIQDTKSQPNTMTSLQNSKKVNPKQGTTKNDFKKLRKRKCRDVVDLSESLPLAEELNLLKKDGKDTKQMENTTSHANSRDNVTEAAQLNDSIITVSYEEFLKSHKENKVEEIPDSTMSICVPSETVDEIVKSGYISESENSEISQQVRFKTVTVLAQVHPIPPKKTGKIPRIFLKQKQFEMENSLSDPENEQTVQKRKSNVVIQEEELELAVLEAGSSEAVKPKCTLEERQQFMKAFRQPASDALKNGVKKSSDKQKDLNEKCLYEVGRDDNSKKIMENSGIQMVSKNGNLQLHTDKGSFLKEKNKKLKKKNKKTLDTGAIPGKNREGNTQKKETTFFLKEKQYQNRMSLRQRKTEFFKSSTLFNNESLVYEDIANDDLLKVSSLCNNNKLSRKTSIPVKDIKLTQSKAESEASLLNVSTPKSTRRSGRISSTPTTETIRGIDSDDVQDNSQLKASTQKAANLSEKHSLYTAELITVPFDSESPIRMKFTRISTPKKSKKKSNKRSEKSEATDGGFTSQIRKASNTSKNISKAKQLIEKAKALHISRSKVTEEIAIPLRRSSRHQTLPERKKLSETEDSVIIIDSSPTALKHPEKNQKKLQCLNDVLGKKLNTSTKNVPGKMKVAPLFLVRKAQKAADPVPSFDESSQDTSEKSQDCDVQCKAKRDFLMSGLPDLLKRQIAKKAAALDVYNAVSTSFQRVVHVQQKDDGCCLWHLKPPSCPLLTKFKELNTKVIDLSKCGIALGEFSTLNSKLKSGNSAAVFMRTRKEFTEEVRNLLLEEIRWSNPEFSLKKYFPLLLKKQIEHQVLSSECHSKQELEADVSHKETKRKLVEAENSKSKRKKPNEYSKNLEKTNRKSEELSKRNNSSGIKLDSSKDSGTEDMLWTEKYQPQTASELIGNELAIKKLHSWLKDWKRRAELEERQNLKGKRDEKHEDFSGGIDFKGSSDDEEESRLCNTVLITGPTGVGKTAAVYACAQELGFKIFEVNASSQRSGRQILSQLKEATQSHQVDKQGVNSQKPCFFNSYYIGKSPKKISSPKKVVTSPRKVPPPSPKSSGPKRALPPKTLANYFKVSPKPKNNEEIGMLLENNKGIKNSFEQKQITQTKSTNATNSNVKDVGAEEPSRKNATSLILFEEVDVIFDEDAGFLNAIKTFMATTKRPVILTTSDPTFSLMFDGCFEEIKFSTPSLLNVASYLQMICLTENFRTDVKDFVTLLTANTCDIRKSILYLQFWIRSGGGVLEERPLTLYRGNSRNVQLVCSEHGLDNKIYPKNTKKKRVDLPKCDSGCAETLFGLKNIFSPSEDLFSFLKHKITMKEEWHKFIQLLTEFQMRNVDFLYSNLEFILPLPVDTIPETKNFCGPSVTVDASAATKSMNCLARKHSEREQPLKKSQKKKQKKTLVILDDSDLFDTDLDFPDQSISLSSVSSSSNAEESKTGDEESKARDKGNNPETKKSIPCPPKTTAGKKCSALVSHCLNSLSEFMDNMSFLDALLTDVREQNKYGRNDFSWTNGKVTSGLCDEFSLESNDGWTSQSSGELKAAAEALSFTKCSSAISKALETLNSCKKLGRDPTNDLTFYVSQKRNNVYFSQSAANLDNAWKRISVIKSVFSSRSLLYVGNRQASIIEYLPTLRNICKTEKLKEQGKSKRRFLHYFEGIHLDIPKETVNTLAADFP
# How it was run: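 Cells are dispensed in 1536-well format, then 5-fluorouridine and compound are pinned in. After a 16 hr incubation at 37 °C and 5% CO2, ONE-Glo is added and luciferase measured on a CCD imager.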
# [5] = Nrf2 qHTS screen for inhibitors: Validation (AID 493153; active means well fitted inhibition curve with a large enough effect in the main read-out, with a control signal flat, not every such curve was filed as active; further: potency means the concentration at half of the fitted maximal effect); settings: Potency: luciferase luminescence; viability change: measured here: cytotoxicity max response
# How it was run: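 A549 ARE_Fluc, 5% FBS OPTI-MEM; cpd titration, 18-24 h, 37°C/5% CO2. Read 1: CellTiter-Fluor (Ex 405/Em 525), cytotox. Read 2: luciferase lum, Nrf2 activity.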
# [6] = qHTS for Inhibitors of Cell Surface uPA Generation: Validation Assay (AID 493164);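 further: RAW 264.7 macrophage cells exposed to compound for 18 h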
# How it was run: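 ATP-Lite luminescence read-out: ATP remains high when uPA activity-dependent LF translocation into the cytoplasm is blocked. RAW 264.7 cells, 18 h compound exposure at 37 C; 7-point titration, 2.45 nM to 38.3 uM final.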
# [7] = molecular target: Thyrotropin-releasing hormone receptor (Homo sapiens) (UniProt P34981); assay: qHTS for Small Molecule Agonists and Allosteric Enhancers of Human TRH Receptor: Validation Screen for Agonists (AID 493127;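 active means calcium activation more than 3 SD above the typical response in the agonist read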;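 further: intracellular calcium rise by fluo-8 fluorescence before TRH EC20 addition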); settings: TRH receptor agonist cell assay; at 2 µM; stronger effect = higher value
# Sequence of Thyrotropin-releasing hormone receptor (Homo sapiens) (P34981 whole entry, looked up): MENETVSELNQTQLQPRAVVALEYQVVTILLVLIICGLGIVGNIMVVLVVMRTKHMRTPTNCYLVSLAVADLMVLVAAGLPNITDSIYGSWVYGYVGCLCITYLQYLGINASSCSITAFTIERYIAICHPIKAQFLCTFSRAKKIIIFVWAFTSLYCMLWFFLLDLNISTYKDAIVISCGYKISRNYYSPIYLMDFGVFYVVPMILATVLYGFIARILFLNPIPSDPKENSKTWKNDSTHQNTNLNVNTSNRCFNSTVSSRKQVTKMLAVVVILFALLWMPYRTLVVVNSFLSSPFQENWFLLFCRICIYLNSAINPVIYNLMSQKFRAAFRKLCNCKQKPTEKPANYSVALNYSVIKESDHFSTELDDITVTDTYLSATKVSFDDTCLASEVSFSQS
# How it was run: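 Compounds are added by online pintool to dye-loaded TRHR cells while fluorescence is recorded every second. A rise in calcium signal during the agonist read marks activation; a later 10 nM TRH addition (EC20) serves the separate enhancer mode.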
# [8] = molecular target: Galactokinase (Homo sapiens) (UniProt P51570); assay: qHTS Validation Assay for Inhibitors of Human Galactokinase (GALK) (AID 493189)
# Sequence of Galactokinase (Homo sapiens) (P51570 whole entry, looked up): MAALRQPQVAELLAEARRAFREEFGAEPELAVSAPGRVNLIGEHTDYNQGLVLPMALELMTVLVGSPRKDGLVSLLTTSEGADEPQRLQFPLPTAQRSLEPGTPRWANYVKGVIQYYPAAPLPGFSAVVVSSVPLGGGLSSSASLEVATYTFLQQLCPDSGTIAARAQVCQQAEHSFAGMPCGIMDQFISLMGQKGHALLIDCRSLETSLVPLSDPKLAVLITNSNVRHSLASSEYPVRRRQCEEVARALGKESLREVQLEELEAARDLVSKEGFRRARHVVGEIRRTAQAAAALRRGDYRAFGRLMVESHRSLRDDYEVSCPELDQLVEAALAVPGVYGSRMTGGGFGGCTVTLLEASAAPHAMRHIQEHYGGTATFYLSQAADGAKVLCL
# How it was run: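 Enzyme activity is inferred from ATP consumption: human GALK phosphorylates galactose (100 uM) using 35 uM ATP for 1 h at room temperature, and luciferase-based Kinase-Glo Plus reports unconsumed ATP.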
# [9] = Validation screen for small molecules that induce DNA re-replication in SW480 colon adenocarcinoma cells (AID 504364)
# How it was run: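 Image-based qHTS: compounds were incubated with SW480 cells for 48 hr, nuclei stained with Hoechst, and per-nucleus fluorescence intensity scanned to flag cells with excess DNA content.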
# [10] = molecular target: Tyrosyl-DNA phosphodiesterase 1 (Homo sapiens) (UniProt Q9NUW8); assay: Confirmation Assay for Inhibitors of Tyrosyl-DNA Phosphodiesterase (TDP1) (AID 489007); settings: recombinant human TDP1 enzymatic activity, dose-response; further: potency means the concentration at half of the fitted maximal effect; nearly all actives have a fitted effect of over 40% in size
# Sequence of Tyrosyl-DNA phosphodiesterase 1 (Homo sapiens) (Q9NUW8 whole entry, looked up): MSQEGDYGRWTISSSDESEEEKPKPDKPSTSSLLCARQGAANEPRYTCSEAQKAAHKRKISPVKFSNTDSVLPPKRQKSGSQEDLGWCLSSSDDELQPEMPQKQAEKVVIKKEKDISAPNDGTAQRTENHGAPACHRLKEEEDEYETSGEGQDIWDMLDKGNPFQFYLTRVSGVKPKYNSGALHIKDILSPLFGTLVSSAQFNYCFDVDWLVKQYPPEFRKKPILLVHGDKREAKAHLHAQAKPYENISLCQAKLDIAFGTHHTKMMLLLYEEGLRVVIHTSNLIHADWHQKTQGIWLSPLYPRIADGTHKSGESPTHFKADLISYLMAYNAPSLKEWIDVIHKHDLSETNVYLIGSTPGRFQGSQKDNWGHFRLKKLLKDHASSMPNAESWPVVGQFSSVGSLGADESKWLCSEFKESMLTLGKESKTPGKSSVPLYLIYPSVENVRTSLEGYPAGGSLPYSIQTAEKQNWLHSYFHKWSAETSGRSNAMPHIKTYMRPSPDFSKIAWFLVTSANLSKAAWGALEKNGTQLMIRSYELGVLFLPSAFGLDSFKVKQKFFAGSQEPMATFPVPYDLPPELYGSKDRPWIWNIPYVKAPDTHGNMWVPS
# How it was run: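 Compounds are preincubated 15 min at room temperature with 1 nM recombinant human Tdp1. The reaction starts on adding 15 nM FITC-phosphotyrosine DNA substrate, runs 5 min, and is detected by AlphaScreen beads after 10 min.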
compound,measurement,setting,value
CN(Cc1cc(Br)cc(Br)c1N)C1CCCCC1,Potency,[1],inactive
N[C@@H](Cc1ccc(O)c(O)c1)C(=O)O,outcome,[2],inactive
same,outcome,[3],inactive
same,Potency,[4],inactive
same,Potency,[5],inactive
same,viability change,[5],-3.54%
same,outcome,[6],inactive
CNC1CCCN(c2c(F)cc3c(=O)c(C(=O)O)cn(C4CC4)c3c2OC)C1 (configuration not stated),Potency,[1],inactive
CC1CC2C3CCC4=CC(=O)C=C[C@]4(C)[C@@]3(F)[C@@H](O)C[C@]2(C)[C@@]1(O)C(=O)CO (some centres not stated),outcome,[2],inactive
same,outcome,[3],inactive
same,Potency,[4],inactive
same,Potency,[5],0.013 µM (active)
same,viability change,[5],-3.14%
same,outcome,[6],inactive
CCN(CC)CCn1c(=O)c(Cc2ccc(OC)cc2)nc2ccccc21,outcome,[2],inactive
same,outcome,[3],inactive
same,Potency,[4],inactive
same,Potency,[5],inactive
same,viability change,[5],-5.84%
same,outcome,[6],inactive
Cc1cccc(Nc2ccncc2S(=O)(=O)NC(=O)NC(C)C)c1,Potency,[1],inactive
NC(=O)c1ccc2[nH]ccc2c1,outcome,[2],inactive
same,outcome,[3],inactive
same,Potency,[5],inactive
same,viability change,[5],-7.5%
same,outcome,[6],inactive
O=P(O)(O)C(O)(Cc1cccnc1)P(=O)(O)O,Potency,[1],inactive
Cc1cccc(N(C)C(=S)Oc2ccc3ccccc3c2)c1,Potency,[1],inactive
OCc1ccc(-c2nn(Cc3ccccc3)c3ccccc23)o1,outcome,[2],inactive
same,Potency,[4],inactive
same,activation,[7],0.188% (inactive)
same,Potency,[5],inactive
same,viability change,[5],4.14%
same,outcome,[6],inactive
same,outcome,[8],inactive
same,outcome,[9],inactive
O=C(O)CCn1c2c(c3ccccc31)C[C@H](NS(=O)(=O)c1ccc(F)cc1)CC2,Potency,[1],inactive
CCCCCCNC(=O)n1cc(F)c(=O)[nH]c1=O,Potency,[1],inactive
CC(C)NCC(O)c1ccc(NS(C)(=O)=O)cc1 (configuration not stated),outcome,[2],inactive
same,Potency,[1],inactive
same,outcome,[3],inactive
same,Potency,[4],inactive
same,activation,[7],0.875% (inactive)
same,Potency,[5],inactive
same,viability change,[5],-6.97%
same,outcome,[6],inactive
same,outcome,[8],inactive
same,outcome,[9],inactive
CCCc1nc(C)c2c(=O)[nH]c(-c3cc(S(=O)(=O)N4CCN(CC)CC4)ccc3OCC)nn12,Potency,[1],inactive
Nc1nc(N)c2nc(CNc3ccc(C(=O)NC(CCC(=O)O)C(=O)O)cc3)cnc2n1 (configuration not stated),outcome,[2],inactive
same,Potency,[4],inactive
same,activation,[7],1% (inactive)
same,outcome,[6],inactive
same,outcome,[8],inactive
same,outcome,[9],inactive
CCCCS(=N)(=O)CCC(N)C(=O)O (configuration not stated),outcome,[2],inactive
same,outcome,[3],inactive
same,Potency,[4],inactive
same,activation,[7],-2.38% (inactive)
same,Potency,[5],inactive
same,viability change,[5],4.08%
same,outcome,[6],inactive
same,outcome,[8],inactive
same,outcome,[9],inactive
CC(C)OC(=O)C(C(=O)OC(C)C)=C1SC=CS1,Potency,[1],inactive
CCN(CC)CC#CCOC(=O)C(O)(c1ccccc1)C1CCCCC1 (configuration not stated),outcome,[2],inactive
same,outcome,[3],inactive
same,Potency,[4],inactive
same,activation,[7],-7.56% (inactive)
same,Potency,[5],inactive
same,viability change,[5],-11.3%
same,outcome,[6],inactive
same,outcome,[9],inactive
OC(Cn1cncn1)(Cn1cncn1)c1ccc(F)cc1F,Potency,[1],inactive
COc1cc2nc(N3CCCN(C)CC3)nc(NC3CCN(Cc4ccccc4)CC3)c2cc1OC,outcome,[2],inactive
same,outcome,[3],inactive
same,Potency,[4],25.9 µM (active)
same,outcome,[6],inactive
COC(=O)Nc1nc2ccc(Sc3ccccc3)cc2[nH]1,Potency,[1],inactive
O=C(O)C1CCCN(CCC=C(c2ccccc2)c2ccccc2)C1 (configuration not stated),outcome,[2],inactive
same,outcome,[3],inactive
same,Potency,[4],inactive
same,activation,[7],0.875% (inactive)
same,Potency,[5],inactive
same,viability change,[5],-7.12%
same,outcome,[6],inactive
same,outcome,[8],inactive
same,outcome,[9],inactive
Nc1nc(N)nc(-c2cc(Cl)ccc2Cl)n1,Potency,[1],inactive
COc1ccc(C(=O)CC(=O)c2ccc(C(C)(C)C)cc2)cc1,Potency,[10],25.1 µM (active)
CCCc1cc(C(N)=S)ccn1,Potency,[1],inactive
CC1=C(C(=O)O)N2C(=O)[C@@H](NC(=O)C(N)c3ccccc3)[C@H]2SC1 (some centres not stated),outcome,[2],inactive
same,outcome,[3],inactive
same,Potency,[4],inactive
same,activation,[7],0% (inactive)
same,Potency,[5],inactive
same,viability change,[5],3.05%
same,outcome,[6],inactive
same,outcome,[8],inactive
same,outcome,[9],inactive
CN(CCOc1ccc(CC2SC(=O)NC2=O)cc1)c1ccccn1 (configuration not stated),Potency,[1],inactive
O=c1oc2c(O)c(O)cc3c(=O)oc4c(O)c(O)cc1c4c23,Potency,[10],0.004 µM (active)
NC(=O)c1cccc(N)c1,outcome,[2],inactive
same,outcome,[3],inactive
same,Potency,[4],inactive
same,activation,[7],1.12% (inactive)
same,Potency,[5],inactive
same,viability change,[5],9.41%
same,outcome,[6],inactive
same,outcome,[8],inactive
same,outcome,[9],inactive
COc1cc2ncnc(Nc3cccc(Cl)c3)c2cc1OC,outcome,[2],inactive
same,outcome,[3],inactive
same,activation,[7],-6.5% (inactive)
same,outcome,[6],inactive
same,outcome,[8],inactive
same,outcome,[9],inactive
Cc1ccc(S(=O)(=O)N[C@@H](Cc2ccccc2)C(=O)CCl)cc1,outcome,[3],inactive
same,Potency,[4],14.6 µM (active)
CCN1CCCC1CNC(=O)c1cc(S(N)(=O)=O)ccc1OC (configuration not stated),outcome,[3],inactive
same,Potency,[5],inactive
same,viability change,[5],7.94%
